Source: PubChem BioAssay
MCF10A rerep = inducers of DNA re-replication in MCF 10A breast cells; actives 2.9% (n = 350,000); Potency, µM (series often up to 46.1 µM), hits mostly activators; MCF 10A DNA re-replication, Hoechst nuclear intensity, 48 h; further: nearly all actives have a fitted effect of over 50% in size
A-T KAP1 phos = candidate therapy for ataxia-telangiectasia; F2112 A-T fibroblasts, KAP-1 phosphorylation AlphaLISA; neocarzinostatin DNA damage 30 min before lysis; AID 485349; Potency, µM (top dose mostly 57.5 µM), most hits filed as activators; actives 0.19% (n = 320,000); further: nearly all actives have a fitted effect of over 45% in size
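hTERT-immortalized A-T patient fibroblasts (F2112), 500 cells/well in OPTI-MEM, 1% FBS, got compounds for 60 min, then NCS for 30 min at 37C. Lysates were then assayed for phospho-KAP-1 by AlphaLISA (anti-pKAP1 donor, anti-KAP1 acceptor beads), 6 hr at 25C.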
ELG1 DNA repair = ELG1-dependent DNA repair inhibition; HEK293T ELG1-luciferase reporter, luminescence, 16 h; DNA damage induced by 5-fluorouridine; Potency, µM (series often up to 46.1 µM), hits mostly inhibitors; actives 2.3% (n = 330,000); AID 504467; further: nearly all actives have a fitted effect of over 55% in size
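DMSO vehicle served as the neutral condition. Each well held 2,000 cells given 5-fluorouridine plus compound; after 16 hr at 37 °C/5% CO2, ONE-Glo was added and luciferase measured 30 min later.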
SW480 rereplic = inducers of DNA re-replication in SW480 colon cancer cells; Potency, µM (series often up to 46.1 µM), actives largely listed as activators; SW480 DNA re-replication, Hoechst DNA content imaging, 48 h; actives 1.8% (n = 340,000); AID 624297; further: nearly all actives have a fitted effect of over 55% in size
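DNA re-replication was detected as more nuclei of elevated Hoechst intensity after 48 hr exposure to compound (23 nL pinned per well of 250 cells).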
p53 reactivator = mutant p53 re-activation in reporter cells; H1299 p53-A138V BP100-luciferase reporter, luminescence, 24 h; Potency, µM (titrated, usually from 92.2 µM), actives largely listed as activators; actives 0.063% (n = 320,000); AID 504706; further: nearly all actives have a fitted effect of over 45% in size
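H1299 (p53-null), stable ts p53-A138V + BP100-Luc; 1000 cells/well, Opti-MEM/10% FBS; cpd 4 pt, 1:5; 24 h, 37 deg C, 5% CO2; detection reagent 10 min RT; luminescence.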
ELG1 genotox = induces genotoxicity in HEK293T cells with luciferase-tagged ELG1 | HEK293T ELG1-luciferase reporter, luminescence, 16 h | Potency, µM (top dose mostly 46 µM), hits mostly activators | actives 1.3% (n = 330,000); further: nearly all actives have a fitted effect of over 60% in size
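Quantitative HTS format in 1536-well plates. HEK293T ELG1-luciferase reporter cells receive test compound and are incubated 16 hr at 37 °C, 5% CO2; ONE-Glo added, 30 min room temperature, then luminescence read.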
Large screens that a line does not name were inactive. This is a sample that favours compounds with a hit; in the whole collection about 7.1% have one here. The call rests on the fitted dose curve; in most records, active means well fitted curve in the direction sought with a large enough effect; inconclusive means small, poorly fitted or top-dose-only effect, or another doubt; inactive means no such curve, though single readings can be large; an effect the other way counts as inactive or inconclusive.

COC(=O)c1ccc(NC(=O)CSc2ccc(-c3ccccn3)nn2)cc1	none
CN(c1ccc(C(=O)Nc2cccnc2)cc1)S(=O)(=O)c1ccccc1	MCF10A rerep inconclusive
CCS(=O)(=O)N1CCCC(c2nc(-c3cccc(OC)c3)no2)C1 (stereo unspecified)	ELG1 DNA repair inconclusive, p53 reactivator inconclusive, ELG1 genotox 14.6µM
CN(CC(=O)Nc1sc2c(c1C#N)CCCCC2)Cc1nc2ccccc2c(=O)[nH]1	MCF10A rerep inconclusive, ELG1 DNA repair 23µM
O=S(=O)(Nc1nc(SCc2ccc(Cl)cc2)n[nH]1)c1ccccc1	none
O=C(c1cc(S(=O)(=O)N2CCN(c3ccccc3)CC2)ccc1Cl)N1CCCCCCC1	MCF10A rerep inconclusive
Cc1ccc(C(=O)Nc2ccc3c(c2)OCCO3)cc1	ELG1 DNA repair inconclusive, ELG1 genotox 0.58µM
Cc1ncsc1CCOC(=O)c1ccc(N2CCOCC2)c([N+](=O)[O-])c1	ELG1 DNA repair inconclusive
O=C(CSc1nnnn1-c1cccc(O)c1)NC1CC1	none
Cc1ccc(NC(=O)CCc2ccccc2)cc1S(=O)(=O)N1CCOCC1	ELG1 DNA repair inconclusive
O=C(CSc1nc2ccc(Nc3nc(N4CCOCC4)nc(N4CCOCC4)n3)cc2s1)Nc1ccccc1F	MCF10A rerep 2.1µM, ELG1 DNA repair 2.6µM, SW480 rereplic 2.9µM
Clc1cccc(Nc2nc(-c3ccncc3)cs2)c1	MCF10A rerep inconclusive, SW480 rereplic 15µM
O=C(/C=C/c1ccc(F)cc1)Nc1nc2ccccc2[nH]1	ELG1 DNA repair inconclusive, ELG1 genotox inconclusive
CCc1ccc(CN(C)C(=O)CC2C(=O)NCCN2Cc2ccoc2)cc1 (stereo unspecified)	none
CCOC(=O)c1c(-c2ccc(C)cc2)csc1NC(=O)CCN1CC(C)OC(C)C1 (stereo unspecified)	MCF10A rerep 20.6µM, ELG1 DNA repair inconclusive
O=c1oc(-c2ccc(O)c(O)c2)cc2cccc(O)c12	MCF10A rerep 7.3µM, ELG1 DNA repair inconclusive, SW480 rereplic 16µM, ELG1 genotox inconclusive
C/C(=N\Nc1nnc2c3ccccc3n(C)c2n1)c1ccc(C)o1	ELG1 DNA repair 16µM, SW480 rereplic inconclusive
Cc1cc(N2CCN(C)CC2)ccc1NC(=O)c1c2c(nc3ccccc13)CCN(Cc1ccccc1)C2	ELG1 DNA repair inconclusive, SW480 rereplic inconclusive, ELG1 genotox 23.1µM
Cc1cc(Nc2nc3ccccc3nc2Cl)n(-c2ccc([N+](=O)[O-])cc2)n1	ELG1 DNA repair 21µM (no result: A-T KAP1 phos)
Cc1ccccc1OCCC(=O)OCC(=O)NC1CCS(=O)(=O)C1 (stereo unspecified)	none
Cc1ccc(NC(=O)COC(=O)CCc2ccc(S(=O)(=O)N3CCOCC3)cc2)cc1F	none
COc1ccc(N/N=C(/C(N)=O)C2=NC(C)(C)Cc3ccccc32)cc1	MCF10A rerep inconclusive, ELG1 DNA repair 23µM, SW480 rereplic inconclusive
Cc1cccn2c(=O)c3cc(C(=O)NC4CCCC4)c(=N)n(C4CCCC4)c3nc12	MCF10A rerep 3.5µM, ELG1 DNA repair inconclusive, SW480 rereplic 7.1µM
COc1ccc(CCNC(=O)CCNC(=O)N2CC(=O)Nc3ccccc32)cc1OC	ELG1 DNA repair inconclusive
O=C1/C(=C/c2cccs2)Cc2ccccc21	ELG1 DNA repair inconclusive, p53 reactivator 40µM, ELG1 genotox inconclusive
COCCNC(=S)NN=C1CCCCC1	SW480 rereplic 18µM
O=C(COc1cc(F)ccc1[N+](=O)[O-])NCCN1C(=O)CSC1=O	none
O=C(OCC(=O)N1CCCC1)c1c(Cl)ccc(Cl)c1Cl	none
CC(C)(C)c1ccc(-c2nc(-c3ccncc3)no2)cc1	MCF10A rerep inconclusive, ELG1 DNA repair inconclusive, p53 reactivator inconclusive, ELG1 genotox inconclusive
COc1ccc(CNC(=O)c2ccc(N(C)S(=O)(=O)c3ccc(C)cc3)cc2)cc1	ELG1 DNA repair 20.6µM
